Measurements: PubChem BioAssay AID1159580 (chemical genetic matrix, 2015)
About 2,000 (36%) of roughly 5,500 compounds were called active. About 18% were inconclusive and are not listed. The list shows a part of the results. Values without a mark were called inactive. Rule as the data show it: active = normalized growth mostly below about 0.91 (no sharp cut-off); inconclusive = no clear call, values can overlap the other calls; inactive = mostly above about 0.92.

Assay: chemical genetic growth profiling, strain panel (AID 1159580);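 also: tested at 20 µM; growth read once vehicle control cultures reached saturation at 30 °C; 1 = growth at the plate median or of vehicle wells; lower values mean less growth of the strain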
Conditions: growth OD

## CCCCOc1ccc(C(=O)CCN2CCCCC2)cc1
S. cerevisiae deletion strains, locus YJR066W, strain TOR1, active compounds read low
  normalized growth: 0.67 (active)
S. cerevisiae deletion strains, locus YJR075W, strain HOC1, active compounds read low
  normalized growth: 0.66 (active)
S. cerevisiae deletion strains, locus YKL009W, strain mrt4, active compounds read low
  normalized growth: 0.902
S. cerevisiae deletion strains, locus YKL068W, active compounds read low
  normalized growth: 0.994
S. cerevisiae deletion strains, locus YKL085W, strain MDH1 (second series), active compounds read low
  normalized growth: 0.973
S. cerevisiae deletion strains, locus YKL085W, strain MDH1, active compounds read low
  normalized growth: 0.973
S. cerevisiae deletion strains, locus YKL160W, strain elf1, active compounds read low
  normalized growth: 0.918
S. cerevisiae deletion strains, locus YKR001C, strain vps1, active compounds read low
  normalized growth: 0.559 (active)
S. cerevisiae deletion strains, locus YKR026C, strain gcn3, active compounds read low
  normalized growth: 0.996
S. cerevisiae deletion strains, locus YKR091W, strain srl3, active compounds read low
  normalized growth: 0.999
S. cerevisiae deletion strains, locus YLL001W, strain dnm1, active compounds read low
  normalized growth: 0.428 (active)
S. cerevisiae deletion strains, locus YLL026W, active compounds read low
  normalized growth: 0.948
S. cerevisiae deletion strains, locus YLL041C, strain sdh2, active compounds read low
  normalized growth: 0.981
S. cerevisiae deletion strains, locus YLR027C, strain aat2, active compounds read low
  normalized growth: 0.888 (active)
S. cerevisiae deletion strains, locus YLR039C, strain RIC1, active compounds read low
  normalized growth: 0.426 (active)
S. cerevisiae deletion strains, locus YLR058C, strain SHM2, active compounds read low
  normalized growth: 0.85 (active)
S. cerevisiae deletion strains, locus YLR102C, strain apc9, active compounds read low
  normalized growth: 0.0845 (active)
S. cerevisiae deletion strains, locus YLR113W, strain HOG1, active compounds read low
  normalized growth: 1.03
S. cerevisiae deletion strains, locus YLR221C, strain rsa3, active compounds read low
  normalized growth: 0.952
S. cerevisiae deletion strains, locus YLR258W, strain gsy2, active compounds read low
  normalized growth: 0.95
S. cerevisiae deletion strains, locus YLR262C, strain YPT6 (second series), active compounds read low
  normalized growth: 0.662 (active)
S. cerevisiae deletion strains, locus YLR262C, strain YPT6, active compounds read low
  normalized growth: 0.523 (active)
S. cerevisiae deletion strains, locus YLR268W, strain sec22, active compounds read low
  normalized growth: 0.244 (active)
S. cerevisiae deletion strains, locus YLR320W, strain mms22, active compounds read low
  normalized growth: 0.565 (active)
S. cerevisiae deletion strains, locus YLR330W, strain CHS5, active compounds read low
  normalized growth: 0.0853 (active)
S. cerevisiae deletion strains, locus YLR342W, strain FKS1 (second series), active compounds read low
  normalized growth: 0.432 (active)
S. cerevisiae deletion strains, locus YLR342W, strain FKS1, active compounds read low
  normalized growth: 0.985
S. cerevisiae deletion strains, locus YLR357W, strain rsc2, active compounds read low
  normalized growth: 1.03
S. cerevisiae deletion strains, locus YLR370C, strain arc18, active compounds read low
  normalized growth: 0.85 (active)
S. cerevisiae deletion strains, locus YLR371W, strain rom2, active compounds read low
  normalized growth: 0.0987 (active)
S. cerevisiae deletion strains, locus YLR384C, strain iki3, active compounds read low
  normalized growth: 0.976
S. cerevisiae deletion strains, locus YLR418C, strain cdc73, active compounds read low
  normalized growth: 0.267 (active)
S. cerevisiae deletion strains, locus YML016C, strain PPZ1, active compounds read low
  normalized growth: 0.17 (active)
S. cerevisiae deletion strains, locus YML032C, strain rad52, active compounds read low
  normalized growth: 0.748 (active)
S. cerevisiae deletion strains, locus YML120C, strain ndi1, active compounds read low
  normalized growth: 0.973
S. cerevisiae deletion strains, locus YML124C, strain tub3, active compounds read low
  normalized growth: 0.552 (active)
S. cerevisiae deletion strains, locus YMR058W, strain fet3, active compounds read low
  normalized growth: 0.731 (active)
S. cerevisiae deletion strains, locus YMR078C, strain ctf18, active compounds read low
  normalized growth: 0.138 (active)
S. cerevisiae deletion strains, locus YMR125W, strain sto1, active compounds read low
  normalized growth: 0.927
S. cerevisiae deletion strains, locus YMR129W, active compounds read low
  normalized growth: 0.99
S. cerevisiae deletion strains, locus YMR205C, strain PFK2, active compounds read low
  normalized growth: 0.875 (active)
S. cerevisiae deletion strains, locus YMR223W, strain ubp8, active compounds read low
  normalized growth: 0.16 (active)
S. cerevisiae deletion strains, locus YMR231W, strain pep5, active compounds read low
  normalized growth: 0.972
S. cerevisiae deletion strains, locus YMR263W, strain SAP30, active compounds read low
  normalized growth: 0.916
S. cerevisiae deletion strains, locus YMR307W, strain GAS1, active compounds read low
  normalized growth: 0.727
S. cerevisiae deletion strains, locus YNL067W, strain RPL9B, active compounds read low
  normalized growth: 0.589 (active)
S. cerevisiae deletion strains, locus YNL071W, strain lat1, active compounds read low
  normalized growth: 0.567 (active)
S. cerevisiae deletion strains, locus YNL153C, strain GIM3, active compounds read low
  normalized growth: 0.839 (active)
S. cerevisiae deletion strains, locus YNL183C, strain NPR1, active compounds read low
  normalized growth: 0.435 (active)
S. cerevisiae deletion strains, locus YNL209W, strain ssb2, active compounds read low
  normalized growth: 0.981
S. cerevisiae deletion strains, locus YNL233W, strain BNI4, active compounds read low
  normalized growth: 0.167 (active)
S. cerevisiae deletion strains, locus YNL248C, strain rpa49, active compounds read low
  normalized growth: 0.645 (active)
S. cerevisiae deletion strains, locus YNL250W, strain rad50, active compounds read low
  normalized growth: 0.986
S. cerevisiae deletion strains, locus YNL271C, strain bni1, active compounds read low
  normalized growth: 0.94
S. cerevisiae deletion strains, locus YNL298W, strain CLA4, active compounds read low
  normalized growth: 0.96
S. cerevisiae deletion strains, locus YNL307C, strain MCK1, active compounds read low
  normalized growth: 0.0713 (active)
S. cerevisiae deletion strains, locus YNL322C, strain KRE1 (second series), active compounds read low
  normalized growth: 1.03
S. cerevisiae deletion strains, locus YNR049C, strain mso1, active compounds read low
  normalized growth: 0.693 (active)
S. cerevisiae deletion strains, locus YNR052C, strain pop2, active compounds read low
  normalized growth: 0.864 (active)
S. cerevisiae deletion strains, locus YOL006C, strain TOP1, active compounds read low
  normalized growth: 0.248 (active)
S. cerevisiae deletion strains, locus YOL012C, strain htz1
  normalized growth: 0.354
S. cerevisiae deletion strains, locus YOL147C, strain pex11, active compounds read low
  normalized growth: 0.965
S. cerevisiae deletion strains, locus YOR001W, strain rrp6, active compounds read low
  normalized growth: 0.833 (active)
S. cerevisiae deletion strains, locus YOR061W, strain CKA2, active compounds read low
  normalized growth: 0.691 (active)
S. cerevisiae deletion strains, locus YOR069W, strain VPS5, active compounds read low
  normalized growth: 0.558 (active)
S. cerevisiae deletion strains, locus YOR070C, strain gyp1, active compounds read low
  normalized growth: 0.938
S. cerevisiae deletion strains, locus YOR080W, strain dia2, active compounds read low
  normalized growth: 0.975
S. cerevisiae deletion strains, locus YOR083W, strain WHI5, active compounds read low
  normalized growth: 0.952
S. cerevisiae deletion strains, locus YOR106W, strain vam3, active compounds read low
  normalized growth: 0.97
S. cerevisiae deletion strains, locus YOR136W, strain idh2, active compounds read low
  normalized growth: 0.0967 (active)
S. cerevisiae deletion strains, locus YOR144C, strain elg1, active compounds read low
  normalized growth: 0.994
S. cerevisiae deletion strains, locus YOR184W, strain ser1, active compounds read low
  normalized growth: 0.161 (active)
S. cerevisiae deletion strains, locus YOR231W, strain MKK1, active compounds read low
  normalized growth: 1.03
S. cerevisiae deletion strains, locus YOR265W, strain rbl2, active compounds read low
  normalized growth: 0.968
S. cerevisiae deletion strains, locus YOR270C, strain vph1, active compounds read low
  normalized growth: 0.275 (active)
S. cerevisiae deletion strains, locus YOR290C, strain snf2, active compounds read low
  normalized growth: 0.882
S. cerevisiae deletion strains, locus YOR316C, strain cot1, active compounds read low
  normalized growth: 0.0893 (active)
S. cerevisiae deletion strains, locus YPL051W, strain arl3, active compounds read low
  normalized growth: 0.894 (active)
S. cerevisiae deletion strains, locus YPL055C, strain LGE1, active compounds read low
  normalized growth: 0.683 (active)
S. cerevisiae deletion strains, locus YPL078C, strain atp4, active compounds read low
  normalized growth: 0.507 (active)
S. cerevisiae deletion strains, locus YPL106C, strain sse1, active compounds read low
  normalized growth: 1.1
S. cerevisiae deletion strains, locus YPL240C, strain hsp82, active compounds read low
  normalized growth: 1
S. cerevisiae deletion strains, locus YPL241C, strain CIN2, active compounds read low
  normalized growth: 0.882 (active)
S. cerevisiae deletion strains, locus YPL256C, strain CLN2, active compounds read low
  normalized growth: 1.01
S. cerevisiae deletion strains, locus YPR119W, strain clb2, active compounds read low
  normalized growth: 0.0832 (active)
S. cerevisiae deletion strains, locus YPR141C, strain kar3, active compounds read low
  normalized growth: 0.981
S. cerevisiae deletion strains, locus YPR163C, strain tif3, active compounds read low
  normalized growth: 0.23 (active)
S. cerevisiae deletion strains, locus YPR167C, strain met16, active compounds read low
  normalized growth: 0.206 (active)
S. cerevisiae deletion strains, strain wtn01, active compounds read low
  normalized growth: 0.372 (active)
S. cerevisiae strains, strain wild type, active compounds read low
  normalized growth: 0.647 (active)
